For 23 compounds, outcome and AC50 results are on record in PubChem BioAssay (EPA / NIEHS).

What is called AC50 is the concentration at which the activity in the assay is half-maximal.

Assay [1] can be described thus: LTEA_HepaRG_LDH_cytotoxicity: Cytotoxicity Assessment in the Life Technologies and Expression Analysis (LTEA) Assay (AID 2283563). The method in brief: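 Cells were thawed and plated for 48 h. Medium was then replaced with serum-free induction medium. Chemicals (8 half-log points, maximum 100 uM, 0.5% DMSO) were added in duplicate for 48 h, after which spent medium was assayed for LDH.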

Assay [2] in a line: TOX21_p53_BLA_p2_viability: Viability Assessment in the Tox21 HCT-116 p53 Agonism Beta-lactamase Assay, Phase 2 (AID 2283591).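 Note: compound exposure lasted 16 h at 37 °C; actives lower the ATP signal meaning cytotoxicity.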 The method in brief:
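Cytotoxicity readout: CellTiter-Glo ATP luminescence, 30 min at room temperature, after the beta-lactamase read. Cells were HCT116 exposed 16 h at 37C to compounds pin-transferred at 217-fold dilution from DMSO stocks.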

The target in assay [3] is Cellular tumor antigen p53 (Homo sapiens) (UniProt P04637). Kind of assay: TOX21_p53_BLA_p2_ratio: Tox21 HCT-116 p53 Agonism Beta-lactamase Assay, Ratio, Phase 2 (AID 2283592). The method in brief:
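Plated HCT116 p53-bla cells (4000/well) received compound after 5 h, then 16 h at 37C/5% CO2. CCF4-AM added, 2 h RT. Ratio of 460 to 530 nm emission taken as the p53 reporter signal.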

A short description of assay [4]: TOX21_p53_BLA_p3_viability: Viability Assessment in the Tox21 HCT-116 p53 Agonism Beta-lactamase Assay, Phase 3 (AID 2283593).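 Note: cells exposed to compound for 16 h before reading.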 The method in brief: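 Cellular ATP was quantified by CellTiter-Glo luminescence, read after 30 min at room temperature. Beforehand, HCT116 cells (4000/well) received compound 5 h post-seeding, 217-fold diluted from DMSO, then incubated 16 h at 37C.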

Assay [5] concerns the target Cellular tumor antigen p53 (Homo sapiens) (UniProt P04637). The experiment in a line: TOX21_p53_BLA_p3_ratio: Tox21 HCT-116 p53 Agonism Beta-lactamase Assay, Ratio, Phase 3 (AID 2283596). Summed up: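 Cells were seeded at 4000/well, rested 5 h at 37C, then dosed with DMSO compound solutions (217-fold dilution) for 16 h. CCF4-AM substrate was loaded for 2 h at room temperature, and the 460/530 nm emission ratio was fitted for gain of signal versus DMSO.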

The nature of assay [6]: TOX21_p53_BLA_p4_viability: Viability Assessment in the Tox21 HCT-116 p53 Agonism Beta-lactamase Assay, Phase 4 (AID 2283597).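 Note: hits lower the luminescence signal meaning cytotoxicity.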 Summed up: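 Readout: ATP luminescence (CellTiter-Glo), measured 30 min after reagent addition at RT. The reagent followed a 2 h CCF4-AM incubation, and the cells had been exposed to compound for 16 h at 37C.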
The target of assay [7] is Cellular tumor antigen p53 (Homo sapiens) (UniProt P04637). The experiment in a line: TOX21_p53_BLA_p5_ratio: Tox21 HCT-116 p53 Agonism Beta-lactamase Assay, Ratio, Phase 5 (AID 2283599). The method in brief: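 Beta-lactamase reporter ratio (blue 460 nm over green 530 nm, 405 nm excitation) after 2 h CCF4-AM loading, in HCT-116 cells exposed 16 h at 37 C to compounds pinned at 217-fold dilution. Increases relative to DMSO baseline scored.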

Assay [8] can be described thus: TOX21_p53_BLA_p5_viability: Viability Assessment in the Tox21 HCT-116 p53 Agonism Beta-lactamase Assay, Phase 5 (AID 2283600). The method in brief: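 Workflow: seed 4000 cells per well, wait 5 h, add compounds (DMSO, 217-fold dilution), incubate 16 h, load CCF4-AM 2 h, add CellTiter-Glo, read luminescence after 30 min.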
The target of assay [9] is Cellular tumor antigen p53 (Homo sapiens) (UniProt P04637). The experiment in a line: TOX21_p53_BLA_p4_ratio: Tox21 HCT-116 p53 Agonism Beta-lactamase Assay, Ratio, Phase 4 (AID 2283601). The method in brief:
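Signal is the blue/green (460nm/530nm) ratio of cleaved versus uncleaved CCF4-AM substrate, read after 2 h substrate loading. Cells were HCT116 carrying the p53-responsive beta-lactamase reporter, dosed 16 h at 37C, 5% CO2; CellTiter-Glo measured in parallel.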

Assay [10] can be described thus: ATG_XTT_Cytotoxicity: Cytotoxicity Assessment in the Attagene TRANS-FACTORIAL HepG2 Assay (AID 2283584). The method in brief:
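Cells: human HepG2, transiently transfected with MRTU reporter constructs. Exposure 24 h. Readout: XTT, cell number. Baseline/neg ctrl DMSO; loss-of-signal scored.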

Several values for one entry are separate records, joined by “and”; a condition that tells them apart may be missing. Identical values can stand only once. Inconclusive results are not listed. Where a structure was tested more than once in an assay, its records may differ in their call. Activity calls are given as the source filed them. Rule for the calls: active = hit-call score of the fitted dose curve at least 0.9, where 1 is the maximum; inconclusive = response in the unintended direction; inactive = score below 0.9.

Cellular tumor antigen p53 (Homo sapiens), sequence (P04637 whole entry, looked up): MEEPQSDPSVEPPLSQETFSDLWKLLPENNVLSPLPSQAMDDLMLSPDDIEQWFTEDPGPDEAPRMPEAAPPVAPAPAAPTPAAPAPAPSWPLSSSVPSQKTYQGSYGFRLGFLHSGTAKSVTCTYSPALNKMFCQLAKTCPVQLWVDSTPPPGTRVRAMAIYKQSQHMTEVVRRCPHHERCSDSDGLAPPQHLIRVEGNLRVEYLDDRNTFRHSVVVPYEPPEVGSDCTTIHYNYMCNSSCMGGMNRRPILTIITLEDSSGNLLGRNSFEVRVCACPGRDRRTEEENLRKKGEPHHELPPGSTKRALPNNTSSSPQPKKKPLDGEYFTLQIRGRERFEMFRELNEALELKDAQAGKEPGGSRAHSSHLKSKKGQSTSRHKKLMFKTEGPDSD

With `O=C(O)c1ccc([N+](=O)[O-])cc1`, the outcome in [1], in assay [2], in assay [3], in [4], in [5] and in assay [6] was inactive. For the same compound, the result in [7], in assay [8] and in [9] was inactive.

On to `CC(C)(C#N)c1cc(Cn2cncn2)cc(C(C)(C)C#N)c1`, for which the result in assay [10], in [2], in assay [3], in assay [4], in assay [5] and in assay [6] was inactive. For the same compound, the result in assay [7], in assay [8] and in assay [9] was inactive.

As to `C=C(C)[C@@H]1CC[C@@H](C)C[C@@H]1O`, the call in assay [10], in assay [2], in assay [3], in assay [4], in assay [5] and in assay [6] was inactive. In addition, the outcome in assay [7], in [8] and in assay [9] was inactive.

`Nc1cc(N)cc(C(=O)O)c1`: in assay [10], the call was inactive.

Turning to `NCCCCCCN`, the call in assay [10], in assay [2], in assay [3], in assay [4], in assay [5] and in assay [6] was inactive. In addition, the result in assay [7], in assay [8] and in assay [9] was inactive.

For the compound `CC(CN1c2ccccc2Sc2ccccc21)N(C)C` (stereo unspecified), the call in assay [10], in assay [3], in assay [5], in assay [7] and in assay [9] was inactive. For the same compound, the AC50 in [2] is 38.9 µM (active); in assay [3] it was 43.6 µM (active); in [7] it was 43.5 µM (active); in assay [8], 39.8 µM (active).

On to `O=C(O)CCCCCCCC(=O)O`, for which the compound was called inactive in assay [10], in assay [2], in assay [3], in assay [4], in [5] and in assay [6]. For the same compound, the outcome in assay [7], in assay [8] and in [9] was inactive.

Turning to `CC(C)C(C)(C)C(C)(C)C(C)(C)S`, the outcome in assay [10], in assay [2], in assay [3], in assay [4], in [5] and in assay [6] was inactive. The outcome in assay [7], in assay [8] and in assay [9] was inactive.

As to `CCN(CC)CCOC(=O)c1ccc(N)cc1`, the compound was called inactive in [10], in assay [2], in assay [3], in [4], in [5] and in [6]. Moreover, the outcome in assay [7], in assay [8] and in [9] was inactive.

In the case of `OCCOCCOCCOCCO`, the outcome in assay [10], in assay [2], in assay [3], in [4], in [5] and in assay [6] was inactive. Besides, the result in assay [7], in assay [8] and in assay [9] was inactive.

Turning to `C=C(C)C(=O)Nc1ccc(Cl)c(Cl)c1`, the compound was classed as inactive in assay [10], in [2], in assay [3], in assay [4], in assay [5] and in [6]. Moreover, the result in assay [7], in assay [8] and in [9] was inactive. The half-maximal activity concentration (AC50) was 60.6 µM (active) in assay [3], 56.1 µM (active) in assay [5], 74.7 µM (active) in [7] and 68 µM (active) in assay [9].

As for `NC(=O)NC1NC(=O)NC1=O` (stereo unspecified), the call in assay [10], in assay [2], in assay [3], in assay [4], in assay [5] and in assay [6] was inactive. Also, the result in assay [7], in [8] and in assay [9] was inactive.

Turning to `NC(N)=NC(=O)c1nc(Cl)c(N)nc1N`, the result in assay [10], in assay [2], in assay [3], in assay [4], in assay [5] and in assay [6] was inactive. For the same compound, the result in assay [7], in assay [8] and in assay [9] was inactive.

Regarding `O=C(Cl)c1cccc(C(=O)Cl)c1`, the result in [10], in assay [2], in [3], in assay [4], in assay [5] and in assay [7] was inactive. In addition, the result in assay [8] and in [9] was inactive. For the same compound, the half-maximal activity concentration (AC50) in [3] is 46.1 µM (active).

As for `CC(=O)[C@H]1CC[C@H]2[C@@H]3CC=C4C[C@@H](O)CC[C@]4(C)[C@H]3CC[C@]12C`, the compound was classed as inactive in assay [10], in assay [2], in assay [3], in assay [4], in assay [5] and in assay [6]. In addition, the result in assay [7], in assay [8] and in [9] was inactive.

`Nc1ccc(F)c([N+](=O)[O-])c1`: the call in [10] was inactive.

For the compound `Cc1ccc(O)c(C(C)(C)C)c1`, the call in assay [10], in [2], in assay [3], in assay [4], in [5] and in assay [8] was inactive. Moreover, the AC50 in [2] was 44.8 µM (active); in assay [3], 68.4 µM (active); in [4], 36.7 µM (active); in [5] it was 49.1 µM (active); in assay [7], 60.5 µM (active) and 67.9 µM (active); in assay [8], 42.9 µM (active). Besides, in [9], the half-maximal activity concentration (AC50) is 72.2 µM (active) and 68.5 µM (active).

On to `O=C1c2ccccc2C(=O)N1SC1CCCCC1`, for which the call in assay [10], in [2], in assay [3], in [5], in assay [7] and in assay [8] was inactive. In assay [9], the result was inactive. Besides, the AC50 in [2] is 61.2 µM (active); in assay [3] it was 81.1 µM (active); in assay [4], 47.6 µM (active) and 86.6 µM (active); in [5], 57 µM (active); in assay [7], 44.8 µM (active); in assay [9], 76 µM (active).

In the case of `C=O`, in [10], the compound was classed as inactive.

Consider `CCn1c2ccccc2c2cc(N)ccc21`, for which the compound was called inactive in assay [10], in [2], in assay [3], in assay [4], in assay [5] and in assay [7]. Further, the outcome in [8] and in assay [9] was inactive. For the same compound, the AC50 in [3] is 65.1 µM (active) and 74.2 µM (active); in assay [5], 68 µM (active); in assay [9], 64 µM (active).

`CN(C)CCOCCN(C)C`: the compound was classed as inactive in [10], in [2], in assay [3], in [4], in assay [5] and in assay [6]. Also, the result in assay [7], in assay [8] and in [9] was inactive.

With `CCCCCCCCCCCCOCCO`, in assay [10], the compound was called inactive.

For the compound `C=CC(C)(C)O`, the result in [10] was inactive.
